Compound activity (PubChem BioAssay)
NFkB transloc pot: enhances IL-1B driven NFkB nuclear translocation; HUVEC IL-1B NFkB p65 nuclear translocation imaging; activation, % at 2 µM; 0.3% of 94,000 active; AID 819;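 active = activation above 40%, about the mean plus 3 SD, also judged a hit on visual image review; inconclusive = activation above 40% but not a hit on visual review; inactive = activation not above 40% and no visual hit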;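 also: percent activation is computed from the nuclear over cytoplasmic p65 intensity ratio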
TNAP act DEA: human TNAP activation, intermediate phosphate acceptor; purified TNAP, CDP-star luminescence, 100 mM DEA, 30 min; hits give high values; scale: 0 levamisole-inhibited, 1 vehicle-only enzyme; activation factor at 20 µM; 64,000 tested, under 10 active;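 active = activation factor of at least 2 at 20 µM, relative to controls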
Target sequence (P05186 whole entry, looked up): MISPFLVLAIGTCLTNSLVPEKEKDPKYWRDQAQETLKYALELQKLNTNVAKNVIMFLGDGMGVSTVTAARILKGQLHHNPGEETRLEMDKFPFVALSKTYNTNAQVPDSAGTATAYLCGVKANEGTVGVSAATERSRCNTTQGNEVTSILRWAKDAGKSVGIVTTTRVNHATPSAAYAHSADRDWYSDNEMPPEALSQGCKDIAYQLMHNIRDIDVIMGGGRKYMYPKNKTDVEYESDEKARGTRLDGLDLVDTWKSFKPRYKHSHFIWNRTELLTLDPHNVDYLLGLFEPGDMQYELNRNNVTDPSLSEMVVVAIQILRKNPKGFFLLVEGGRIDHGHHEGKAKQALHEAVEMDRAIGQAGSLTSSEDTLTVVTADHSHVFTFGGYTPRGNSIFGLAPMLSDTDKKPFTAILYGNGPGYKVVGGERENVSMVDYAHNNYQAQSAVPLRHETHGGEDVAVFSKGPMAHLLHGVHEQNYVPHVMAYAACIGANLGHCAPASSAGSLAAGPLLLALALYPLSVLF
IL1B NFkB inh: blocks IL-1B driven NFkB nuclear translocation in HUVEC cells | HUVEC IL-1B NFkB p65 nuclear translocation imaging | inhibition, % at 2 µM | 0.43% of 94,000 active;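 active = inhibition above about 30% together with a positive call from visual inspection of the well image, limit read from the data; inconclusive = inhibition above a set limit but visual check negative; inactive = inhibition not above a set limit, visual check negative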;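 also: nuclear over cytoplasmic p65 intensity ratio measured by imaging; 0% = IL-1B stimulated DMSO wells and 100% = unstimulated DMSO wells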
IL1B cytotox: HUVEC cytotoxicity counter-screen, IL-1B stimulated; 0.41% of 94,000 active; cell count reduction, % at 2 µM; HUVEC cell count loss, Hoechst imaging;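 active = cell count reduction more than 3 SD above the screen-wide mean, cut at about 70% in these data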;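 also: normalized per plate to untreated control cells as the no-loss baseline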
PLAP act: activates human placental alkaline phosphatase. P05187. purified PLAP enzyme, luminescent substrate read-out; hits give high values. activation fold at 20 µM. 1.2% of 96,000 active. AID 696; in the data active = activation fold above about 2
* = called active by the depositor; ? = inconclusive; · = not tested or not shown. The list is not random: actives were taken first. Their share in the collection is about 2.1%.

SMILES	NFkB transloc pot	TNAP act DEA	IL1B NFkB inh	IL1B cytotox	PLAP act
O=C(Nc1ccc(F)cc1)N1CC2CC(C1)c1cccc(=O)n1C2 (stereo not drawn)	4	·	-4	-4	1
CCCC1=C(C(=O)OCC)C2(C(=O)Nc3ccccc32)C(C#N)=C(N)O1 (stereo not drawn)	7	1	-7	22	0.9
CCC1(c2ccccc2)C(=O)N(COC)C(=O)N(COC)C1=O	16	1	-16	-16	1.1
CN1CCC(n2nccc2N)CC1	-36	0.9	36*	16	1.5
Cc1ccc2c(c1)[C@@H]1CN(C)CC[C@@H]1N2C(=O)Nc1cccc(C(F)(F)F)c1	2	0.9	-2	-18	1
Cc1ccc2c(c1)C1CN(C)CCC1N2C(=O)Nc1cccc(C(F)(F)F)c1 (stereo not drawn)	-30	·	30*	40	1.1
COC(=O)C1CN(C#N)N(c2ccc(Cl)cc2)C12c1ccccc1-c1ccccc12 (stereo not drawn)	-65	·	65*	21	·
COc1ccc(-c2cc(C(F)(F)F)n3nc(C(=O)N4CCC5(CC4)OCCO5)cc3n2)cc1OC	-1	1	1	89*	1.2
CCC(C)N1C(=O)NC(=O)C2(Cc3cc(C)ccc3N(C)C2)C1=O (stereo not drawn)	·	0.8	·	·	1.6
O=C(c1ccccc1)c1cn(CC(=O)N2CCCc3ccccc32)c2ccccc12	20	·	-20	-3	1.3
O=C(Cn1cc(C(=O)c2ccccc2)c2ccccc21)NCc1ccco1	-93	0.9	93*	88*	0.9
CCOC(=O)C1CCN(/C=C2/C(=O)NC(=O)N(Cc3ccco3)C2=O)CC1	·	0.9	·	·	1
Cc1ccc(CS(=O)(=O)Cc2ccc(C(=O)N3CCC4(CC3)OCCO4)o2)cc1	-10	0.9	10	-6	1.4
O=C(c1cc2ccccn2n1)N1CCC2(CC1)OCCO2	?	0.9	-50	-18	1
CCCCn1c(O)c(C=NC2CCCCC2N)c(=O)[nH]c1=O (stereo not drawn)	-99	1.2	99*	84*	1.5
Cc1ccc(CS(=O)(=O)CCC(=O)N2CCC3(CC2)OCCO3)cc1	19	0.9	-19	92*	1.2
Cc1cccc(C)c1NC1=NCCCCS1	4	1	-4	-12	1.2
O=c1[nH]c(=O)n(CCC2=CCCCC2)c(O)c1C=NCCCn1ccnc1	6	1	-6	-21	2.1*
Cc1ccc2c(c1)CC1(CN2C)C(=O)NC(=O)N(CCC2=CCCCC2)C1=O (stereo not drawn)	66*	0.9	-66	7	1.3
CCCCCCn1c(O)c(C=NC2CCCCC2N)c(=O)[nH]c1=O (stereo not drawn)	-3	1	3	0	1.5
O=c1[nH]c(=S)n(CCC2=CCCCC2)c(O)c1C=NCCCn1ccnc1	0	·	0	-20	1.5
Cc1ccc(-n2c(O)c(C=NC3CCCCC3N)c(=O)[nH]c2=O)cc1C (stereo not drawn)	-3	1	3	19	2.2*
NC1CCCCC1N=Cc1c(O)n(Cc2ccc(F)cc2)c(=O)[nH]c1=O (stereo not drawn)	16	0.8	-16	8	2.8*
c1ccc2[nH]c(CCNC3CCCCC3)nc2c1	6	1	-6	-15	2.7*
CC(C)C12CN3CC(C(C)C)(CN(C1)C3c1cccnc1)C2=O (stereo not drawn)	-10	·	10	4	1.2
CCN1CCN(C(=O)COc2ccc3c(c2)C(=O)CC2(CCN(C(C)=O)CC2)O3)CC1	2	·	-2	-10	2.7*
